HPGD inh = HPGD (human) dehydrogenase inhibition; 4.3% of 150,000 active; purified HPGD, NADH fluorescence kinetic, PGE2 substrate; Potency, µM, without a hit: top-dose activity change, negative = inhibition, actives largely listed as inhibitors; P15428; also: potency is read from the fitted curve at half-maximal effect
Target sequence (P15428 whole entry, looked up): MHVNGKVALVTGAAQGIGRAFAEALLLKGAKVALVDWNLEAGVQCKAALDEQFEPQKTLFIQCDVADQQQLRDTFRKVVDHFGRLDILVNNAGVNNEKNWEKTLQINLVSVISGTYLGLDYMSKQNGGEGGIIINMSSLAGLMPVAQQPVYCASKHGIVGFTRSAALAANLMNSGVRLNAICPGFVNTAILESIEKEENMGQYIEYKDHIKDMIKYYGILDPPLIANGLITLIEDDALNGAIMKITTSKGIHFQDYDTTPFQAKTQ
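20 nM HPGD preincubated 15 min at room temperature with compound in 50 mM Tris-HCl pH 8, 0.01% Tween 20. Started with 1 mM NAD+ and 30 uM prostaglandin E2; NADH fluorescence (360/450 nm) read 5 times over 30-s intervals, last minus first.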
ALDH1A1 block = blocks purified human ALDH1A1 activity; P00352; Purified ALDH1A1, NADH fluorescence, propionaldehyde substrate; Potency, µM (titrated, usually from 75.3 µM), for inactives: at the highest dose activity, negative = inhibition, most hits filed as inhibitors; 7.3% of 220,000 active; AID 1030;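 also: potency is read from the fitted curve at half-maximal effect; plate controls were no enzyme wells and a reference inhibitor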
Target sequence (P00352 whole entry, looked up): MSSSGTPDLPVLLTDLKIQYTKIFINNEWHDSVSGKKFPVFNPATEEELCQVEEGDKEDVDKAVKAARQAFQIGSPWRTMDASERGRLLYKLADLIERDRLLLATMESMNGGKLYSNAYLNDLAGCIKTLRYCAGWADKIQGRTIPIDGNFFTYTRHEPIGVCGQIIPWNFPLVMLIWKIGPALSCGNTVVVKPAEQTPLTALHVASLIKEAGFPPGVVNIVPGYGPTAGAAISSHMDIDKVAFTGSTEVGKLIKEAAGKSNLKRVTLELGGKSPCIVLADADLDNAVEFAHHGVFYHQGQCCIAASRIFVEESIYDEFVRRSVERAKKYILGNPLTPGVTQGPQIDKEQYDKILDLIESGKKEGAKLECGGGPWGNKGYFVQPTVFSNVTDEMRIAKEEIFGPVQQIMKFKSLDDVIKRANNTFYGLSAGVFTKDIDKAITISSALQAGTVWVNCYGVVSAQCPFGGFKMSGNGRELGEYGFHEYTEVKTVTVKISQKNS
IMPase inh = membrane-permeable compound that blocks inositol monophosphatase; P97697; CHO-M1 cells, IP1 accumulation, HTRF TR-FRET ratio; inhibition (IP1 accumulation), % at 46.1 µM; 120,000 tested, under 10 active; AID 901; active = well fitted curve in the direction sought with a large enough effect in the signal ratio, not every such curve was filed as active; inconclusive = small, poorly fitted or top-dose-only effect, or a change in a side signal; inactive = no such curve, though single readings can be large or run the other way; the % refers to the signal ratio;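 also: cells stimulated with carbachol in lithium chloride buffer; plate controls were DMSO basal wells for no effect and reference inhibitor wells for full effect; higher means more IMPase inhibition seen as more IP1 and lower FRET ratio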
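CHO-M1 cells (CHO stably expressing M1 receptor), compound up to 46 uM final, stimulated with carbachol (50 uM as added) in buffer with 50mM LiCl, pH 7.4, 30 min at 37C. Cytosolic IP1 read by TR-FRET; AC50 from Hill fits.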
PNC assembly inh = perinucleolar compartment assembly inhibition. PC3M PTB-GFP, PNC prevalence imaging, 16 h; active compounds read low. activity change (PNC), negative = inhibition, % at 10 µM. 3.1% of 140,000 active;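 active = readout at or below -70, meaning at least 70% loss of cells showing the perinucleolar compartment, a nuclear body marking cancer cells; inconclusive = readout between -30 and a set limit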;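 also: plate controls were DMSO wells for no effect and camptothecin positive control wells for full effect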
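PC3M cells stably expressing PTB-GFP, 750–1000 cells/well, treated 16 h at 37 °C with compound (23 nl of library stock), in duplicate. After paraformaldehyde fixation and Hoechst stain, imaged at 20x; PNC prevalence scored by image analysis.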
IMPase Li inh = cell-permeable IMPase inhibitors with lithium potentiation | CHO-M1 cells, IP1 TR-FRET (IP-One), carbachol + lithium | Potency, µM (highest dose often 59.4 µM), inactives show at the highest dose activity, negative = IMPase inhibition, hits mostly inhibitors | 0.35% of 210,000 active; active = well fitted curve in the direction sought with a large enough effect; inconclusive = small, poorly fitted or top-dose-only effect, or another doubt; inactive = no such curve, though single readings can be large; an effect the other way counts as inactive or inconclusive;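 also: IP1 builds up when IMPase is blocked and the TR-FRET signal falls; potency is read from the fitted curve at half-maximal effect; plate controls were basal vehicle for no effect and high inhibitor control for full effect; nearly all actives have a fitted effect of over 50% in size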
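Test compounds were applied to CHO-M1 cells previously cultured for 16–30 h at 2000 per well. A small lithium amount accompanied them; after 30 min at 37C, IP1 was quantified by TR-FRET.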
12-hLO inh = 12-hLO (ALOX12) enzyme inhibition | P18054 | purified 12-hLO, xylenol orange hydroperoxide absorbance | Potency, µM (titrated, usually from 57.1 µM), for the others: top-dose activity change, negative = inhibition, actives largely listed as inhibitors | 0.12% of 150,000 active | AID 1452; active = well fitted curve in the direction sought with a large enough effect; inconclusive = small, poorly fitted or top-dose-only effect, or another doubt; inactive = no such curve, though single readings can be large; an effect the other way counts as inactive or inconclusive; also: potency is read from the fitted curve at half-maximal effect; nearly all actives have a fitted effect of over 55% in size
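Lipoxygenase turnover measured by absorbance at 573 and 405 nm after Fe-XO development. Human 12hLO 150 nM, arachidonate 40 uM, pH 7.0 Hepes buffer with detergent; 15 min compound preincubation, 30 min reaction.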
Numbers without * were called inactive; i = inactive; ? = inconclusive; nt = not tested or not shown; [ ] = dose if it differs, or a comment. This is a sample that favours compounds with a hit; in the whole collection about 11% have one here. Unless noted, calls follow the shape of the dose curve; as a rule, active = well fitted inhibition curve with a large enough effect (not every such curve was filed as active); inconclusive = small, poorly fitted or top-dose-only effect, or another doubt; inactive = no such curve, though single readings can be large or run the other way. Unless noted, % is scaled to controls: 0 for no effect and ±100 for the full control effect.

SMILES	HPGD inh	ALDH1A1 block	IMPase inh	PNC assembly inh	IMPase Li inh	12-hLO inh
CNc1ncnc2c1ncn2[C@@H]1O[C@H](COP(=O)(O)O)[C@@H](O)[C@H]1O	nt	2.7%	nt	nt	-26.6%	nt
O=C(c1cccc(C(=O)N2CCN(c3ccccc3F)CC2)c1)N1CCN(c2ccccc2F)CC1	-12.5%	?	7.8	14.7	55.4%[38.3 µM]	0.2%
Cc1ccc(C(=O)N/N=C(\CC(C)C)c2ccccc2)cc1	-15.4%	-10.0%	nt	-105.1*	3.1%	1.4%
Cc1cc(-c2nnc(-c3ccccc3)c(-c3ccccc3)n2)c(C)o1	?	6.31µM*	-7.6	-4.0	12.6%[38.3 µM]	-9.1%
COc1ccccc1N1CCN(C(CNS(=O)(=O)c2ccc(C)cc2)c2cccnc2)CC1 (configuration not stated)	-1.3%	?	8.4	-81.7*	46.1%[38.3 µM]	-10.3%
N#CCCn1cc(C(=O)Nc2ccc([N+](=O)[O-])cc2)c(-c2cccs2)n1	-15.2%	22.4µM*	nt	72.8	1.5%	-5.8%
O=C(Nc1ccc(-c2cn3ccsc3n2)cc1)C1COc2ccccc2O1 (configuration not stated)	-8.8%	0.4%	10.6	-94.5*	-1.4%[38.3 µM]	-2.6%
O=S(=O)(NCCc1ccc2c(c1)OCCO2)c1cccs1	-12.7%	-8.0%	16.7	-81.3*	-9.0%	1.7%
COc1ccc(CCNC(=O)COc2ccc(-c3ccccc3)cc2)cc1OC	-9.2%	-0.6%	15.1	-23.0	10µM*	-0.9%
COc1cc(OC)cc(C(=O)NC2CCN(CC(=O)Nc3cccc4ccccc34)CC2)c1	-21.7%	2.7%	?	6.5	-1.9%	18.7%
CCOC(=O)N1CCN(C(=O)CN(C2CCCCC2)S(=O)(=O)c2ccc(C)cc2)CC1	1.3%	7.08µM*	10.3	?	49.6%[38.3 µM]	-18.9%
c1ccc(OCc2nnc3n2N=C(c2ccccc2)CS3)cc1	nt	10µM*	nt	nt	5.3%	nt
COc1cc2ccccc2cc1C(=O)Nc1ccc2oc(-c3cccc(C)c3)nc2c1	nt	nt	0.8	nt	nt	nt
N#Cc1c(-c2ccccc2)cc(-c2ccccc2)nc1SCC(O)CS(=O)(=O)Cc1ccc(Cl)cc1 (configuration not stated)	nt	nt	-10.8	nt	nt	nt
CN1CCN(Cc2nc3c(c(=O)n(C)c(=O)n3C)n2CCCc2ccccc2)CC1	-23.6%	5.62µM*	4.9	-18.3	-2.3%[38.3 µM]	9.2%
N#CC1(C#N)CC(C=O)=C(N)C1(C#N)CC(=O)C12CC3CC(CC(C3)C1)C2 (configuration not stated)	-1.7%	17.8µM*	6.5	18.2	-3.2%	-7.1%
COc1ccccc1CN1CCC2(CC1)CCN(C(=O)c1csnn1)CC2	-7.3%	-2.5%	nt	nt	33.8%	5.6%
O=C(Nc1cccc(C(F)(F)F)c1)NC1CCCCC1	-16.9%	8.1%	3.1	7.6	-2.0%[38.3 µM]	-4.1%
CCOc1ccc2nc(C)cc(Nc3cccc([N+](=O)[O-])c3)c2c1	-21.1%	9.3%	nt	-101.6*	8.7%	-2.2%
CC(=O)OC[C@@H]1O[C@@H](O/N=C2/C[C@@H](O)[C@@H](O)[C@@H]3[C@@H]4C(=O)N(C[C@@H]5CCCO5)C(=O)[C@H]4CC[C@@H]23)[C@H](OC(C)=O)[C@H](OC(C)=O)[C@@H]1OC(C)=O	nt	-1.6%[13.5 µM]	nt	nt	nt	nt
CCOc1ccc(S(=O)(=O)NCCC(=O)OCC(=O)N2CC(=O)Nc3ccccc32)cc1	nt	?	nt	nt	3.0%	nt
CCSc1nnc(-c2cccs2)o1	-28.9%	-12.9%	2.3	-20.4	-0.9%[38.3 µM]	-5.9%
O=C1c2ccccc2C(=O)N1c1cccc(-c2csc(Nc3ccc4c(c3)OCO4)n2)c1	-17.5%	7.08µM*	-4.6	19.5	1.9%	-0.5%
CC(Cl)C(=O)Nc1ncc(C(F)(F)F)cc1Cl (configuration not stated)	-19.5%	7.08µM*	-7.7	0.6	23.3%[38.3 µM]	2.5%
Cc1cc(C=O)c(C)n1-c1ccc(N2CCCC2)c([N+](=O)[O-])c1	14.1µM*	0.447µM*	7.1	-19.8	6.4%[38.3 µM]	-19.4%
SMILES	HPGD inh	ALDH1A1 block	IMPase inh	PNC assembly inh	IMPase Li inh	12-hLO inh
O=C(Nc1ccc(N2CCCCC2)cc1)c1ccc(F)cc1	-3.3%	-11.2%	-7.5	?	7.9%[38.3 µM]	-3.0%
COC(=O)c1ccc(-c2nc(O)c(C)s2)cc1	nt	20µM*	nt	nt	3.3%	nt
CCCCSc1nnc2n(-c3cccc(C)c3)c(=O)c3c4c(sc3n12)CCCC4	nt	nt	2.1	nt	nt	nt
CC(=O)NNC(=S)NC(=O)c1ccccc1	nt	17.8µM*	nt	nt	-3.4%	nt
CC(=O)c1cnc2nc(C)nn2c1C	-8.3%	-3.4%	-2.4	-22.7	-2.2%[38.3 µM]	0.8%
CC1=C(C(=O)Nc2ccccc2C(F)(F)F)C(c2ccc(C)s2)NC(=S)N1 (configuration not stated)	nt	0.631µM*	nt	nt	2.9%	nt
NC(=S)n1[nH]c(-c2ccc([N+](=O)[O-])cc2)c(N=Nc2ccc(Cl)cc2)c1=O	nt	?	nt	nt	23.0%	nt
O=C(O)CSC1CC(=O)N(c2ccc(Cl)cc2)C1=O (configuration not stated)	-1.8%	?	6.5	?	-7.1%[38.3 µM]	-8.2%
Cc1ccc2[nH]c3c(c2c1)CN(C(=O)CN1CCCc2ccccc21)CC3	22.4µM*	2.82µM*	13.4	41.6	27.4%[38.3 µM]	-13.2%
O=C1CC(c2ccco2)Cc2nc(N3CCN(Cc4ccc5c(c4)OCO5)CC3)ncc21 (configuration not stated)	?	17.8µM*	-3.1	-28.0	50.0%[38.3 µM]	-9.7%
O=C(CN1CCCc2ccccc21)NC(=O)NCc1ccco1	-5.0%	-2.0%	-5.2	17.5	39.7%[38.3 µM]	3.7%
CCCOc1ccc(N2C(=O)CC(N3CCC(c4nc5ccccc5o4)CC3)C2=O)cc1 (configuration not stated)	nt	-3.4%	nt	nt	10.8%	nt
CC(=O)c1c(C)[nH]c(C(=O)N(C)C(c2ccccc2)c2ccccc2)c1C	nt	17.8µM*	nt	nt	13.2%	nt
CCn1c(SCc2nc(-c3ccccc3)no2)nnc1-c1cccs1	-10.7%	8.9%	1.6	41.4	33.7%[38.3 µM]	4.8%
CCS(=O)(=O)Nc1ccc(-c2nnc(SCC(=O)c3cccc(OC)c3)o2)cc1	?	3.16µM*	?	?	?	-6.6%
Cc1cc(C(=O)CSc2nnc(NCc3ccccc3)s2)c(C)n1C	17.8µM*	-5.7%	-14.9	-18.4	-0.2%[38.3 µM]	-10.2%
CCSc1nc(N)c(C#N)c(-c2ccccc2Cl)c1C#N	?	?	-7.5	30.9	15.2%[38.3 µM]	-24.5%
O=C(Nc1ccccc1)N1CC2(CCN(C(=O)c3cc(C(F)(F)F)cc(C(F)(F)F)c3)CC2)C1	-1.9%	-2.8%	nt	nt	0.1%	1.9%
COc1cccc(Cn2c(=O)c(-c3cc(F)cc(F)c3)nc3cnc(N4CCOCC4)nc32)c1	nt	13.5%	nt	nt	0.9%	nt
Cc1ccc(-c2nc(N)n(C(=O)c3ccco3)n2)cc1	nt	?	nt	nt	-4.4%	nt

Screens: PubChem BioAssay, National Center for Advancing Translational Sciences (NCATS)
